Shown are actives, neighbours in structure and some others; about 19% of the full set was active somewhere.
TDP1 cell noCPT – qHTS for Inhibitors of human tyrosyl-DNA phosphodiesterase 1 (TDP1): qHTS in cells in absence of CPT; Potency, µM (titrated, usually from 46.2 µM), usual class: inhibitors; 420,000 compounds, 15% hits; DT40 Tdp1-/- hTDP1 cells, no CPT, ATP luminescence, 48 h; further: nearly all actives have a fitted effect of over 55% in size
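No-CPT arm: Tdp1-/-;hTDP1 DT40 cells (400/well) plus compounds, incubated ≥48 hr at 37 °C. Readout CellTiter-Glo luminescence.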
TDP1 block – TDP1 (human) enzyme inhibition. recombinant TDP1, AlphaScreen DNA substrate cleavage. Potency, µM (doses to about 130 µM), actives largely listed as inhibitors. 350,000 compounds, 0.28% hits; further: nearly all actives have a fitted effect of over 40% in size
Target sequence (Q9NUW8 whole entry, looked up): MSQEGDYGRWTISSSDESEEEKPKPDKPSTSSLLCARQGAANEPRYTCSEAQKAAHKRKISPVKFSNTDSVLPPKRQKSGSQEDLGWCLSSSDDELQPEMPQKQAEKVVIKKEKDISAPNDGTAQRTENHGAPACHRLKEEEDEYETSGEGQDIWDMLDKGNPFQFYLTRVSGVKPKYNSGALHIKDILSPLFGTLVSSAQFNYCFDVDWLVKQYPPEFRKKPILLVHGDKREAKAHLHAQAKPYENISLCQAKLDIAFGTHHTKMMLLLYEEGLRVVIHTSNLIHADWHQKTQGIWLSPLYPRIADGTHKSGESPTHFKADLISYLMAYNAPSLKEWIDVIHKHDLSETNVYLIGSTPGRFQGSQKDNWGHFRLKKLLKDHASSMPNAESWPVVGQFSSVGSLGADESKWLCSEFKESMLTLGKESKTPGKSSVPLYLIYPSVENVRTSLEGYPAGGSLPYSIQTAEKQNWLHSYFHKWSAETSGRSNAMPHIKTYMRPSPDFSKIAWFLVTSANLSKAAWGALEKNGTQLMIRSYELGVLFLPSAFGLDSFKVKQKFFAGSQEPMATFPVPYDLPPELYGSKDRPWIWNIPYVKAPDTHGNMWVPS
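Steps: enzyme plus compound, 15 min RT; add biotin/phosphotyrosine-FITC oligonucleotide (15 nM final), react 5 min; add donor/acceptor beads (10 ug/ml final), 10 min; read AlphaScreen. Tdp1 at 1 nM final.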
RORg inh – ROR gamma (mouse) transcription inhibition; P51450; Drosophila S2 Gal4-RORgamma UAS-luciferase reporter, 20 h; Potency, µM (series often up to 53.6 µM), hits mostly inhibitors; 310,000 compounds, 5.4% hits; AID 2551; further: nearly all actives have a fitted effect of over 60% in size
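Luciferase reporter read in Schneider cells carrying Gal4-RORγ (mouse) and UAS-Photinus luciferase; cells given compound 1 h before 700 uM copper sulfate induction, then incubated 20 h at ambient temperature.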
DT40 TDP1 CPT – DT40-hTDP1 cell growth loss with CPT; chicken DT40 Tdp1-/-;hTDP1 cells + 20 nM CPT, ATP luminescence, 48 h; Potency, µM (titrated, usually from 46.2 µM), most hits filed as inhibitors; 420,000 compounds, 12% hits; further: nearly all actives have a fitted effect of over 55% in size
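Chicken DT40 Tdp1-/- cells stably complemented with human TDP1 were seeded at 400 cells/well in medium containing 20 nM camptothecin, exposed to pin-transferred compounds, and grown at 37 °C for at least 48 hr. Viability was read as ATP luminescence.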
VP16 counter – Gal4-VP16 reporter inhibition counter-screen; Drosophila S2 Gal4-VP16 UAS-luciferase, luminescence, 20 h; Potency, µM (top dose mostly 53.6 µM), most hits filed as inhibitors; 310,000 compounds, 3.5% hits;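 further: Gal4-VP16 expression switched on by copper sulfate through the metallothionein promoter; nearly all actives have a fitted effect of over 50% in size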
Each line names hits and unclear results; the compound was inactive in the other large screens. The call rests on the fitted dose curve; in most records, active means well fitted curve in the direction sought with a large enough effect; inconclusive means small, poorly fitted or top-dose-only effect, or another doubt; inactive means no such curve, though single readings can be large; an effect the other way counts as inactive or inconclusive.

CSS(=O)(=O)c1cccc2cccnc12	TDP1 cell noCPT 5.8µM, RORg inh inconclusive, DT40 TDP1 CPT 5.8µM, VP16 counter inconclusive (no result: TDP1 block)
CCCc1cc(=O)oc2cc(OCC(=O)NCCc3c[nH]c4ccccc34)ccc12	TDP1 cell noCPT 16.4µM, RORg inh inconclusive, DT40 TDP1 CPT 23.1µM, VP16 counter inconclusive (no result: TDP1 block)
CSc1cccc(NC(=O)C2CC(=O)N(c3ccc4c(c3)OCCO4)C2)c1 (centres undefined)	none (no result: TDP1 block, RORg inh, VP16 counter)
Cc1cc(=O)[nH]c(NN=C(CC(C)C)CC(C)C)n1	RORg inh inconclusive
O=C(C[n+]1cc(-c2ccc(F)cc2)n2c1CCC2)N1c2ccccc2Sc2ccccc21	TDP1 cell noCPT 13µM, DT40 TDP1 CPT 15µM
Clc1ccc(-c2cn(-c3ccc(Cl)cc3)c3[n+]2CCCCC3)cc1	TDP1 cell noCPT 7.31µM, DT40 TDP1 CPT 8.2µM
O=C(C#Cc1ccccc1)c1ccc([N+](=O)[O-])cc1	TDP1 cell noCPT 0.92µM, RORg inh 11.2µM, DT40 TDP1 CPT 0.651µM, VP16 counter 7.94µM
CN(C)S(=O)(=O)N(CC(=O)NCCSCc1ccc(Cl)cc1)c1ccccc1	none (no result: TDP1 block)
COc1ccc(C)cc1N(C(=O)c1ccco1)C(C(=O)NC1CCCC1)c1ccc(N2CCOCC2)cc1 (centres undefined)	TDP1 cell noCPT 9.2µM (no result: TDP1 block)
COc1ccc(-c2c(C#N)c(N)nc(Sc3ccc(Cl)cc3)c2C#N)cc1	none (no result: TDP1 block)
CCCCCC(=O)Nc1cc(S(=O)(=O)N2CCCCC2)ccc1N1CCCCC1	TDP1 cell noCPT 15µM, DT40 TDP1 CPT inconclusive (no result: TDP1 block, RORg inh, VP16 counter)
CC(=O)Oc1ccc(OC(C)=O)c2c1CC(C)=C(C)C2	TDP1 cell noCPT 13µM, DT40 TDP1 CPT 13µM, VP16 counter inconclusive (no result: TDP1 block)
COc1ccc(OC)c(NC(=O)c2cc(-c3cc(Cl)ccc3O)n[nH]2)c1	TDP1 cell noCPT 12µM, DT40 TDP1 CPT 18µM, VP16 counter inconclusive
O=C(Nc1cc(C(F)(F)F)ccc1F)C1Cc2c(-c3ccccc3Oc3ccccc3)ccnc2O1 (centres undefined)	TDP1 cell noCPT 18.4µM, DT40 TDP1 CPT inconclusive (no result: TDP1 block, RORg inh, VP16 counter)
O=C(COc1ccc2ccc(=O)oc2c1)Nc1ccc(CCO)cc1	none
Cn1nc(-c2ccc(OCC(=O)Nc3ccc(Cl)cc3)cc2)c2ccccc2c1=O	TDP1 cell noCPT 20.6µM, DT40 TDP1 CPT inconclusive (no result: TDP1 block, RORg inh, VP16 counter)
C=CCc1c(Cl)nc(C)nc1NCc1ccccc1	TDP1 cell noCPT inconclusive, RORg inh inconclusive, DT40 TDP1 CPT inconclusive
CC(=O)N1CCc2cc(S(=O)(=O)N3CCc4ccccc43)ccc21	TDP1 cell noCPT inconclusive, RORg inh inconclusive, DT40 TDP1 CPT 13µM, VP16 counter 13µM
Cc1nc2ccccc2nc1SCC(=O)c1ccccc1	TDP1 cell noCPT 7.3µM, DT40 TDP1 CPT inconclusive, VP16 counter inconclusive
COc1cc(C(=O)NCCOc2cccc3cccnc23)cc(OC)c1OC	none
COC(=O)c1cn(N(C)c2ncc(C(F)(F)F)cc2Cl)c(=O)c2ccccc12	TDP1 cell noCPT inconclusive, DT40 TDP1 CPT inconclusive
Cc1ccc2nc(NC3=NCN(Cc4cccnc4)CN3)nc(C)c2c1	none
COc1ccccc1NC(=O)COc1ccc(-c2nn(C)c(=O)c3ccccc23)cc1	TDP1 cell noCPT 7.3µM, DT40 TDP1 CPT 13µM
COc1cccc(OC)c1C(=O)NC(=S)Nc1ccc2c(c1)Cc1ccccc1-2	TDP1 cell noCPT inconclusive, RORg inh inconclusive, DT40 TDP1 CPT inconclusive
OCC[C@H]1C[C@H](O)[C@@H](O)[C@]2(Cc3ccccc3CCO2)O1	none (no result: RORg inh, VP16 counter)
O=C(NCCS(=O)(=O)N1CCN(c2ccc(F)cc2)CC1)C1CC(=O)N(c2ccccc2)C1 (centres undefined)	none
CN1C(=O)/C(=C\c2cc(N=Nc3ccccc3)ccc2O)SC1=S	TDP1 cell noCPT 23.1µM, DT40 TDP1 CPT 20.6µM
CCOC(=O)C(=CNc1ccc2c(c1)nnn2-c1ccc(Cl)cc1)C(=O)OCC	none
CC1(C(=O)NCC2CC2)Cc2c(-c3ccccc3)ccnc2O1 (centres undefined)	TDP1 cell noCPT 13µM, DT40 TDP1 CPT 9.2µM (no result: TDP1 block, RORg inh, VP16 counter)
COc1ccc(/C=C/C(=O)OCC(=O)N2c3ccccc3CC2C)cc1 (centres undefined)	DT40 TDP1 CPT inconclusive (no result: TDP1 block, RORg inh, VP16 counter)
CCOc1ccccc1NC(=O)C(=O)Nc1ccc2nc3n(c(=O)c2c1)CCCCC3	TDP1 cell noCPT 18µM, DT40 TDP1 CPT 23µM (no result: RORg inh, VP16 counter)
ClCCn1cnc2c(SCc3ccccc3Cl)ncnc21	TDP1 cell noCPT 0.82µM, DT40 TDP1 CPT inconclusive (no result: TDP1 block, RORg inh, VP16 counter)
O=C(/C=C/c1cccc(Br)c1)OCC(=O)N1CCN(c2ccccc2)CC1	TDP1 cell noCPT inconclusive (no result: RORg inh, VP16 counter)
O=C(/C=C/c1ccccc1)NCCOc1ccccc1	none
CC(=O)NC(Cc1c[nH]c2ccccc12)C(=O)N1CCc2ccccc2C1 (centres undefined)	none
CCOC(=O)c1oc2ccccc2c1NC(=O)c1ccc(S(=O)(=O)N2CCCC2)cc1	none
CCOC(=O)[C@@H]1[C@H]2COc3cc(OC)ccc3[C@H]2N2C(=O)N(c3cccc(Cl)c3)C(=O)[C@]12C	TDP1 cell noCPT inconclusive, DT40 TDP1 CPT 15µM (no result: TDP1 block)
COc1cc2c(cc1OC)/C(=C/C(=O)c1ccc(C)cc1)NCC2	TDP1 cell noCPT inconclusive, DT40 TDP1 CPT inconclusive (no result: TDP1 block)
O=C(Nc1ccc(Cl)cc1)C1Cc2c(-c3ccccc3Oc3ccccc3)ccnc2O1 (centres undefined)	TDP1 cell noCPT inconclusive, DT40 TDP1 CPT 23.1µM (no result: TDP1 block, RORg inh, VP16 counter)
O=C(Nc1ccc(Cl)cc1C(F)(F)F)c1cc(S(=O)(=O)NCc2ccccc2)ccc1F	TDP1 cell noCPT inconclusive, DT40 TDP1 CPT inconclusive (no result: RORg inh, VP16 counter)
CCCNC(=O)COc1ccc(-c2nn(C)c(=O)c3ccccc23)cc1	TDP1 cell noCPT 20.6µM, RORg inh inconclusive, DT40 TDP1 CPT inconclusive (no result: TDP1 block)
CCCCCCNC(=O)O[C@H]1Cn2c(=O)n(CCCCCC)c(=O)n2[C@@H]2CN(S(=O)(=O)c3ccc(C)cc3)C[C@]12O	TDP1 cell noCPT 21µM, DT40 TDP1 CPT inconclusive (no result: TDP1 block, RORg inh, VP16 counter)
COc1ccccc1N1CCN(CC(O)COc2ccc(C)c(C)c2)CC1 (centres undefined)	DT40 TDP1 CPT inconclusive (no result: TDP1 block)
Cc1[nH]c2ccccc2c1/C=N/NC(=O)c1cccc(Br)c1	none (no result: TDP1 block)
Cc1ccccc1C(=O)Nc1ccnn1C1CCN(Cc2ccncc2)CC1	none
CCOC(=O)c1[nH]c2c(c1-c1ccccc1)C(=O)CC(c1ccc(OC)c(OC)c1)C2 (centres undefined)	TDP1 cell noCPT inconclusive, RORg inh inconclusive, DT40 TDP1 CPT inconclusive
O=C1c2ccccc2C(=O)C12OC2c1cccc2ccccc12 (centres undefined)	TDP1 cell noCPT inconclusive, RORg inh inconclusive, DT40 TDP1 CPT inconclusive, VP16 counter 14µM
CN(C(=O)c1cccc(NC(=O)Cc2cccc(NC(=O)C3CCCN(C(=O)CCc4ccccc4)C3)c2)c1)C1CCC1 (centres undefined)	TDP1 cell noCPT 21µM, DT40 TDP1 CPT inconclusive (no result: TDP1 block, RORg inh, VP16 counter)
CCCn1c(=O)sc2cc(NC(=O)c3ccccc3Cl)ccc21	TDP1 cell noCPT inconclusive, DT40 TDP1 CPT 21µM (no result: RORg inh, VP16 counter)
CC(=NNS(=O)(=O)c1cccc([N+](=O)[O-])c1)c1ccc(-n2ccnc2)cc1	TDP1 cell noCPT inconclusive (no result: RORg inh, VP16 counter)
COc1ccc(C2=N[C@@H](C(C)C)CO2)cc1	none (no result: TDP1 cell noCPT, DT40 TDP1 CPT)

Compound activity as filed in PubChem BioAssay.
